Compound activity deposited in PubChem by Johns Hopkins Ion Channel Center.
Sampled rows, rich in hits. Any-hit rate of the full collection: about 1.6%.
KCNQ2 inh – blocks the rat KCNQ2 potassium channel | CHO-K1 KCNQ2, FluxOR thallium flux, 20 min; stronger effect = lower value | B-score at 10 µM | hit rate 1.1% among 310,000 | AID 2156;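 active = fluorescence ratio B-score at most minus 3 library SDs, with starting brightness B-score within 2 library SDs, cut at about -5.5 in these data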
KCNQ2 pot – potentiators of rat KCNQ2 potassium channel; O88943; CHO-K1 KCNQ2, FluxOR thallium flux fluorescence; stronger effect = higher value; B-score at 10 µM; hit rate 0.54% among 310,000;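 active = fluorescence ratio B-score at least 3 SD of library B-scores, with initial fluorescence B-score within 3 of them, cut at about 5.3 in these data; same plate scores as AID 2156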;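 also: B-score of peak minus minimum over baseline fluorescence ratio after K+ and Tl+ stimulus; positive B-score means potentiation of KCNQ2 with more thallium influx and brighter signal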
Kir21 confirm – confirmation of mouse Kir2.1 potassium channel inhibitors; shares compounds with KCNQ2 pot; Kir2.1-expressing cells, FluxOR thallium flux fluorescence; stronger effect = lower value; Tl flux remaining, % of negative control (stronger effect = lower value), % at 10 µM; hit rate 41% among 2,300; AID 2032;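 active = Primary-screen hit whose thallium flux fell at least 3 control SD below untreated wells in both duplicates, with normal baseline fluorescence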;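 also: 0% = blank wells without stimulus and 100% = stimulated no-compound controls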
Target sequence (P35561 whole entry, looked up): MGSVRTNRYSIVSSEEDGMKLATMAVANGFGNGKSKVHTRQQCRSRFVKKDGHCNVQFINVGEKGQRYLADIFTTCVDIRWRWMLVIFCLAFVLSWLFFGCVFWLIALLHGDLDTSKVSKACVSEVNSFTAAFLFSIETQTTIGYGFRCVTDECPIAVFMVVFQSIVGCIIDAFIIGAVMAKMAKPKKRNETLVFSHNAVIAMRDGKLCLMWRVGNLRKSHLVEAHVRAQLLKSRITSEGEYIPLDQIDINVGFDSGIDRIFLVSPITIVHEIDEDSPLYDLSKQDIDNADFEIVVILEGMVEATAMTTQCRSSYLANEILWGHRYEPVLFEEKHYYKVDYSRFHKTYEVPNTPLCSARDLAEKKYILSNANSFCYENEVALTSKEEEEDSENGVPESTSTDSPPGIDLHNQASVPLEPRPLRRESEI
HEK293 Tl flux – counter-screen for Kir2.1 inhibitors: effect in parental HEK293 cells; shares compounds with KCNQ2 pot; FluxOR thallium flux fluorescence; 0% = unstimulated blank wells; FluxOR signal as % of negative control (100 = no effect), % at 10 µM; hit rate 19% among 2,300;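 active = dye signal at least 3 control SD above or below untreated wells in both duplicates, raw fluorescence within 3, either direction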;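 also: percent is based on the flux ratio of peak minus minimum fluorescence over baseline F0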
CHO-K1 ctr – parental CHO-K1 activity in KCNQ2 potentiator counter-screen | shares compounds with KCNQ2 pot | parental CHO-K1 cells, FluxOR thallium flux fluorescence; zero = vehicle mean+3SD, 100% = vehicle-minus-blank window | activity increase over 3SD of controls, % at 10 µM | hit rate 43% among 1,200;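 active = signal rise of at least 3 SD above the untreated control mean, in both duplicate wells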;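 also: counter screen of KCNQ2 potentiator hits so any rise reflects channel-independent effects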
KCNQ1 sel pot – tests whether KCNQ2 potentiators also act on human KCNQ1. shares compounds with KCNQ2 pot. CHO KCNQ1 stable, FluxOR thallium flux fluorescence; beyond 3SD, as % of vehicle-control signal. activation over 3SD threshold, % at 10 µM. hit rate 28% among 1,200. AID 2283;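 active = fluorescence ratio rise of at least 3 SD of vehicle wells above their mean, in both replicate wells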;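 also: 0% = vehicle mean plus 3 SD and 100% = vehicle minus unstimulated blank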
KCNQ2 pot conf – confirmation of rat KCNQ2 potassium channel potentiators; shares compounds with KCNQ2 pot; CHO-KCNQ2 cells, FluxOR thallium flux fluorescence; potentiation, less the hit threshold, % at 10 µM; hit rate 68% among 1,200;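 active = fluorescence ratio rising 3 SD or more over the vehicle control mean in both replicates, plus primary screen hit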;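 also: peak minus minimum thallium fluorescence divided by baseline after K/Tl stimulus; 0% = vehicle mean plus 3 SD and 100% = vehicle minus unstimulated blank difference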
Kir21 spec – selectivity of KCNQ2 potentiators: effect on mouse Kir2.1 | shares compounds with KCNQ2 pot | HEK293 Kir2.1, FluxOR thallium flux fluorescence | activity over 3SD threshold, % at 10 µM | hit rate 2% among 1,200;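 active = fluorescence ratio rise of at least 3 SD above the vehicle-control mean, seen in both replicates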;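 also: 0% = vehicle mean plus 3 SD and 100% = vehicle minus no-stimulus blank window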
KCNQ2 W236L pot – KCNQ2 potentiators acting on retigabine-insensitive rat KCNQ2 W236L mutant; shares compounds with KCNQ2 pot; CHO KCNQ2-W236L, automated patch clamp current; current increase over 3SD of negative controls (%), stronger effect = higher value, % at 25 µM; hit rate 10% among 940;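 active = current increase at least 3 SD of the untreated controls above them in both duplicate recordings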
* = called active by the depositor.

What do the screens show for `O=C(NCc1ccc(F)cc1)c1c2c(nc3ccccc13)CCN(Cc1ccccc1)C2`?
KCNQ2 inh: inactive

Results for Cc1ccc(NC(=O)CC(O)(C(F)(F)F)C(F)(F)F)cc1 ?
KCNQ2 inh: inactive; KCNQ2 pot: 9.65*; Kir21 confirm: inactive; HEK293 Tl flux: inactive; CHO-K1 ctr: -6.0; KCNQ1 sel pot: -13.2; KCNQ2 pot conf: 35.8*; Kir21 spec: -23.2; KCNQ2 W236L pot: 3.0%*

How did COc1cc(NC(=O)c2ccccc2)cc(OC)c1 do in these assays?
KCNQ2 inh: inactive; KCNQ2 pot: 16.6*; Kir21 confirm: inactive; HEK293 Tl flux: inactive; CHO-K1 ctr: -15.9; KCNQ1 sel pot: -11.7; KCNQ2 pot conf: 30.1*; Kir21 spec: -34.5; KCNQ2 W236L pot: inactive

How did COc1cccc(CNc2ccc3[nH]c(=O)[nH]c3c2)c1OCc1ccccc1 do in these assays?
KCNQ2 inh: inactive; KCNQ2 pot: 7.93*; CHO-K1 ctr: 32.2*; KCNQ1 sel pot: -20.7; KCNQ2 pot conf: -5.8; Kir21 spec: -78.5

Results for Cc1ccc(S(=O)(=O)N2c3ccccc3OCC2c2ccccc2)cc1 (configuration not stated) ?
KCNQ2 inh: inactive

Results for COc1ccc(-c2nnc(Nc3nc4c(OC)cccc4s3)o2)c(OC)c1 ?
KCNQ2 inh: inactive; KCNQ2 pot: 0.68

How did Cn1c(CCc2ccccc2)n[nH]c1=S do in these assays?
KCNQ2 inh: inactive; KCNQ2 pot: 0.51

Results for Cc1ccc(Nc2cc(C)nn2-c2nc(C)cc(=O)[nH]2)cc1 ?
KCNQ2 inh: inactive; KCNQ2 pot: 17.4*; Kir21 confirm: inactive; HEK293 Tl flux: 269.0%*; CHO-K1 ctr: 59.7*; KCNQ1 sel pot: 44.6*; KCNQ2 pot conf: 41.8*; Kir21 spec: -29.6; KCNQ2 W236L pot: inactive

How did O=C(NCc1ccccc1)c1ccc(-c2ccccc2F)o1 do in these assays?
KCNQ2 inh: inactive

What do the screens show for `NC(=O)c1ccccc1NC(=S)NC(=O)c1ccc(Br)o1`?
KCNQ2 inh: inactive

How did C=CCn1c(SCC(=O)NC(=O)c2cccc([N+](=O)[O-])c2)nnc1-c1ccccc1F do in these assays?
KCNQ2 inh: inactive; KCNQ2 pot: 0.78

What do the screens show for `CN(CCc1ccccc1)C1CCCN(S(=O)(=O)CC(F)(F)F)C1` (configuration not stated)?
KCNQ2 inh: inactive; KCNQ2 pot: 0.33

What do the screens show for `CC(=O)N1CCOc2ccc(S(=O)(=O)NCc3ccccc3Cl)cc21`?
KCNQ2 inh: inactive

How did Nc1ccccc1C(=O)NNC1=C(C(=O)C(F)(F)F)CCC1 do in these assays?
KCNQ2 inh: inactive; KCNQ2 pot: 6.81*; Kir21 confirm: inactive; HEK293 Tl flux: inactive; CHO-K1 ctr: 17.7*; KCNQ1 sel pot: -14.1; KCNQ2 pot conf: -0.3; Kir21 spec: -29.1; KCNQ2 W236L pot: inactive

What do the screens show for `Cc1cc(C)n(-c2ccc(C(=O)NCc3ccc4c(c3)OCO4)cc2)n1`?
KCNQ2 inh: inactive; KCNQ2 pot: 0.49

How did Cc1ccc(C(=O)O/N=C(\N)c2nonc2N)cc1 do in these assays?
KCNQ2 inh: inactive; KCNQ2 pot: 0.38

How did CC1CC(NC(=O)c2c(O)nc3sccn3c2=O)CC(C)(C)C1 (configuration not stated) do in these assays?
KCNQ2 inh: inactive

Results for Cc1cc(=O)oc2cc(OCC(=O)OCC(=O)Nc3c(C)n(C)n(-c4ccccc4)c3=O)ccc12 ?
KCNQ2 inh: inactive; KCNQ2 pot: 0.43

How did CCC(=O)Nc1ccc(C(=O)N/N=C/c2ccc([N+](=O)[O-])cc2)cc1 do in these assays?
KCNQ2 inh: inactive

What do the screens show for `Nc1nc(NCCc2ccccc2)nc(NCCO)c1[N+](=O)[O-]`?
KCNQ2 inh: inactive; KCNQ2 pot: 1.55

Results for Cc1ccc(OCC(O)Cn2c(=N)n(Cc3ccccc3)c3ccccc32)cc1 (configuration not stated) ?
KCNQ2 inh: inactive; Kir21 confirm: 37.5%*; HEK293 Tl flux: inactive

What do the screens show for `O=C(Oc1ccc(C(=S)N2CCOCC2)cc1Br)c1ccccc1F`?
KCNQ2 inh: inactive

How did O=C(Nc1ccnn1C1CCN(Cc2cc3ccccc3[nH]2)CC1)C1CCOC1 (configuration not stated) do in these assays?
KCNQ2 inh: inactive; KCNQ2 pot: 5.72*; Kir21 confirm: inactive; HEK293 Tl flux: inactive; CHO-K1 ctr: -8.6; KCNQ1 sel pot: 1.5*; KCNQ2 pot conf: 42.2*; Kir21 spec: -35.3; KCNQ2 W236L pot: inactive

Results for O=C(CSc1nnc(CNC(=O)c2cccc(C(F)(F)F)c2)o1)NC1CCCC1 ?
KCNQ2 inh: inactive

How did COc1ccc(N(Cc2ccccc2)S(=O)(=O)c2cc(C(=O)O)ccc2Cl)cc1 do in these assays?
KCNQ2 inh: inactive

What do the screens show for `O=C(O)c1cc(-c2ccc3c(c2)OCO3)nc2ccccc12`?
KCNQ2 inh: inactive; KCNQ2 pot: 0.1

What do the screens show for `Cc1ccc(CSc2nnc(-c3ccc(NS(=O)(=O)c4ccccc4)cc3)o2)cc1`?
KCNQ2 inh: inactive

How did Cc1nc2c(C)cccn2c(=O)c1NC(=O)c1cccc2ccccc12 do in these assays?
KCNQ2 inh: inactive; KCNQ2 pot: 0.29

How did Cc1ccc(-n2c(C)n[nH]c2=S)cc1C do in these assays?
KCNQ2 inh: inactive

How did COc1ccc(CC(=O)Nc2nc(C(C)(C)C)cs2)cc1 do in these assays?
KCNQ2 inh: inactive; Kir21 confirm: 30.0%*; HEK293 Tl flux: inactive

How did COc1ccc2cc([C@H](C)C(=O)N(C)Cc3ccccc3N3CCCC3)ccc2c1 do in these assays?
KCNQ2 inh: inactive

What do the screens show for `CCCC(=O)NC(Nc1ccccc1F)C(Cl)(Cl)Cl` (configuration not stated)?
KCNQ2 inh: inactive; KCNQ2 pot: 0.26; Kir21 confirm: 58.0%*; HEK293 Tl flux: 62.5%*
